# Hits are enriched below; roughly 4% of the tested compounds scored in any of these assays.
# Caspase-1 inhib: qHTS Assay for Allosteric/Competitive Inhibitors of Caspase-1; Potency, µM (highest dose often 57.5 µM), for inactives: top-dose activity change, negative = inhibition, hits mostly inhibitors; 0.03% of 75,000 active; Caspase-1 enzyme, Ac-WEHD-AFC fluorogenic rate; P29466;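 also: plate controls were vehicle for no effect and no substrate for full effect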
# Casp7 inh: qHTS Assay for Allosteric/Competitive Inhibitors of Caspase-7; P55210; recombinant caspase-7, Ac-DEVD-AFC fluorescence rate; Potency, µM (series often up to 57.5 µM), for inactives: top-dose activity change, negative = inhibition, usual class: inhibitors; 0.02% of 75,000 active; active = well fitted inhibition curve with a large enough effect in the main read-out, with a control signal flat, not every such curve was filed as active; inconclusive = small, poorly fitted or top-dose-only effect, or a change in a side signal; also: % of control where 0% means no effect
# Bst PK mod: Pyruvate Kinase; Potency, µM; 1.2% of 51,000 active; purified pyruvate kinase, luminescence ATP production; ribose 5-phosphate activator present at AC10; in the data active = potency below about 11 µM; inconclusive = mostly about 12 µM to 25 µM;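 the screen sought inhibitors and activators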;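 also: scaled between full activation by ribose 5 phosphate and full inhibition by luteolin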
# Luciferase inh: qHTS Assay for Inhibitors of Firefly Luciferase; Luciferin 4-monooxygenase (Photinus pyralis), P08659; Potency, µM (series often up to 57.1 µM), without a hit: at the highest dose activity change, negative = inhibition, hits mostly inhibitors; 2.2% of 72,000 active; purified firefly luciferase, luminescence, 8 min; AID 411, 2009; also: % is scaled to controls: 0 for no effect and ±100 for the full control effect; nearly all actives have a fitted effect of over 40% in size
#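 Luminescence read-out after 8 min at room temperature; enzyme reaction used luciferin plus 10 uM ATP (linear range) in imidazole buffer pH 7.2 with KCl, MgCl2, Tween 20 and BSA. Each sample was run as a titration.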
# Tau fil binding: qHTS Assay for Tau Filament Binding; AID 596, 2007; Potency, µM (titrated, usually from 57.1 µM), for the others: at the top dose activity change, negative = inhibition; 2% of 71,000 active; Microtubule-associated protein tau (Homo sapiens), P10636; recombinant tau filaments, thioflavin S fluorescence, 15 h; filaments grown with octadecylsulfate alongside compound;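 also: % is scaled to controls: 0 for no effect and ±100 for the full control effect; actives lower thioflavin S fluorescence by blocking filaments or displacing dye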
#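 Quantitative HTS: thioflavine S signal from ODS-induced tau filaments, excited at 450 nm, emission 510 nm. Conditions: 1 uM tau, 30 uM ODS, 15 h at 37 C, pH 7.4.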
# * marks the source's active call; other numbers are inactive results; i = inactive; ? = inconclusive; nt = not tested or not shown; ! = not active in a repeat; [ ] = dose if it differs, or a comment. Unless noted, calls follow the shape of the dose curve; as a rule, active = well fitted curve in the direction sought with a large enough effect; inconclusive = small, poorly fitted or top-dose-only effect, or another doubt; inactive = no such curve, though single readings can be large; an effect the other way counts as inactive or inconclusive. Potency is read from the fitted curve at half-maximal effect.
SMILES,Caspase-1 inhib,Casp7 inh,Bst PK mod,Luciferase inh,Tau fil binding
CC1(C)CCC2=C(O1)c1ccccc1C(=O)C2=O,-4.9%,-2.3%,nt,-3.5%,-17.5%
O=c1[nH]c2ccccc2c2ccccc12,-1.4%,0.2%,nt,0.0%,-5.7%
NC(=S)c1ccc[n+]([C@@H]2O[C@@H](COP(=O)([O-])OP(=O)(O)OC[C@@H]3O[C@@H](n4cnc5c(N)ncnc54)[C@@H](OP(=O)(O)O)[C@H]3O)[C@@H](O)[C@H]2O)c1,3.1%,-0.5%,nt,2.7%,-2.6%
c1ccc2nc3[nH]cnc3nc2c1,1.1%,0.1%,nt,1.9%,8.4%
NC(=O)[C@@H]1CCCN1Cc1ccc2c(c1)OCO2,-2.1%[11.5 µM],2.9%[11.5 µM],nt,0.6%[11.4 µM],11.1%[11.4 µM]
CCCCSc1nnc(-c2cc(Br)ccc2N)c(=O)[nH]1,-0.9%,-1.1%,>57,0.7%,20µM*
O=C(Nc1ccc(-c2nc3ccccc3[nH]2)cc1)C1CCCO1 (centres undefined),0.2%,0.5%,3.18*,2.51µM*,-16.5%
COCCCn1cnc2c(c1=O)c1nc3ccccc3nc1n2-c1ccccc1,-7.1%,-10.7%,>57,0.8%,?
CC(=O)OCC(=O)[C@@]12OC3(CCCC3)OC1CC1C3CCC4=CC(=O)C=C[C@@]4(C)[C@]3(F)C(O)C[C@]12C (some centres undefined),-0.2%,-0.3%,nt,nt,nt
CC(C)=CCC/C(C)=C/COc1c2ccoc2cc2oc(=O)ccc12,nt,nt,nt,-0.1%[11.4 µM],?
O=C(O)/C=C/c1ccc(O)c(O)c1,-2.4%,-1.1%,>11.4,-2.4%[25.5 µM],nt
O=C(Nc1ccc2c(c1)OCO2)c1ccc(Br)s1,1.7%,0.4%,?,12.6µM*,126.3%
O=C(Nc1ccc2c(c1)OCO2)c1ccc(CN2CCOCC2)cc1,-1.9%,-0.6%,nt,?,15.8µM*
O=C(c1ccncc1)N1CCC[C@@]2(CCN(Cc3ccncc3)C2)C1,-4.2%,0.0%,nt,0.1%[11.4 µM],19.2%
CCOc1ccc(N2C(=O)CC(/C=C3/N(C)c4ccccc4C3(C)C)C2=O)cc1 (centres undefined),0.2%,-4.9%,>57,-1.1%,25.1µM*
C/C=C/C1Oc2ccc(OC)cc2N2C(=O)C(C)C(OCOC)C12 (centres undefined),?,0.3%[11.5 µM],nt,nt,nt
CC1=C/C(=N/O)C([C@H]2C=C(C)CC(C)(C)[C@@H]2O)C(C)(C)C1 (some centres undefined),-1.2%[11.5 µM],2.3%[11.5 µM],nt,1.3%[11.4 µM],-11.4%[11.4 µM]
Cc1ccc(-c2nnc(SCc3ccccc3F)o2)cc1,-2.6%,-4.6%,i,20µM*,11.0%
Cc1cc2nn(-c3cccc4ccccc34)nc2cc1N,?,-26.2%,>57,-11.2%,7.94µM*
CCN1CCN(/C=N/c2nc3c(s2)CCCC3)CC1,0.1%,-2.5%,?,12.6µM*,11.3%
COc1cccc(N2CC(O)=C(c3nc4ccccc4c(=O)[nH]3)C2=N)c1,1.0%,-0.1%,2.88*,-6.0%,8.2%
Cc1ccc(-c2csc3nnc(SCC(=O)N4CCN(Cc5ccccc5)CC4)n23)cc1,-1.3%,-3.0%,>57,1.5%,20µM*
CN(C)c1ccc(-c2cncnc2NCc2ccccc2)cc1,-2.9%,-2.4%,nt,-0.9%[2.29 µM],-10.7%
COc1ccc(CCC(=O)c2c(O)cc(O[C@@H]3O[C@H](CO)[C@@H](O)[C@H](O)[C@H]3O[C@@H]3O[C@@H](C)[C@H](O)[C@@H](O)[C@H]3O)cc2O)cc1O,2.5%,1.1%,nt,nt,-0.4%
CC1CCN(CC[S-])CC1.O.O.[Cl][Pt],0.5%[11.5 µM],-0.6%[11.5 µM],nt,0.3%[11.4 µM],-10.7%[11.4 µM]
SMILES,Caspase-1 inhib,Casp7 inh,Bst PK mod,Luciferase inh,Tau fil binding
CN(C)c1ccc(-c2cncnc2NCCc2cnc[nH]2)cc1,0.9%,-4.8%,nt,-0.7%[2.29 µM],-1.4%
CN1/C(=C\C(=O)c2cccs2)Sc2ccccc21,nt,?,6.56*,6.31µM*,0.3%
CC(=O)c1ccc(N2CCN(C(=O)c3cc(-c4ccc5c(c4)OCO5)nc4ccccc34)CC2)cc1,-13.5%,-12.5%,nt,7.94µM*,128.8%
O=c1cc(-c2ccccc2)oc2cc(O[C@@H]3O[C@H](CO)[C@@H](O)[C@H](O)[C@H]3O)c(O)c(O)c12,-0.1%,0.1%,nt,nt,nt
CC1CC(C)CN(CCCNC(=O)CNC(=O)Cn2ccc3ccccc3c2=O)C1 (centres undefined),4.0%,-0.5%,>57,0.4%,4.7%
COc1ccc(Nc2nc(N)nc(SCc3nnc(C)s3)n2)cc1,1.1%,6.9%,i,-24.0%,-10.1%
CCOc1ccc(OCC(=O)N2CCOCC2)cc1,-0.1%,-0.6%,>57,-0.8%,-0.9%
N#Cc1cc2ccccc2nc1SCC(=O)Nc1ccc(S(=O)(=O)N2CCCC2)cc1,-1.4%,1.2%,>57,6.1%,15.8µM*
CC(C)C[C@@H](CC(=O)N[C@H](CC(=O)N[C@@H]1CCCC[C@H]1C(=O)N[C@H](CC(=O)N[C@@H](CCC(=O)O)CC(=O)O)Cc1ccccc1)C(C)C)NC(=O)[C@@H]1CNCC[C@H]1N,nt,nt,nt,nt,-2.4%
COc1ccc(CNC(=O)C(C#N)c2nc3ccccc3nc2N2CCN(C)CC2)cc1 (centres undefined),-6.9%,-8.2%,>57,2.2%,3.16µM*
Cc1ccc(-c2nc(-c3ccccc3)no2)c(Cl)c1,-1.4%,-1.2%,nt,0.251µM*,18.3%
Cc1nn(-c2ccccc2)c(C)c1C(=O)OCC(=O)NCc1ccco1,1.7%,0.5%,>57,-6.2%,3.4%
C=CCOC(=O)C(C#N)c1nc2ccccc2nc1N1CCN(Cc2ccc3c(c2)OCO3)CC1 (centres undefined),-18.5%,-18.2%,>57,2.9%,1.26µM*
[O-][N+]1(CC[N+]2([O-])CCCCC2)CCCCC1,-13.3%[11.5 µM],1.4%[11.5 µM],nt,0.7%[11.4 µM],2.2%[11.4 µM]
NC[C@@H]1O[C@H](C23CC4CC(CC(C4)C2)C3)Cc2c1ccc(O)c2O,-1.1%,-0.7%,nt,-0.5%,31.6µM*!
c1ccc(COc2ccc(OCCCn3cncn3)cc2)cc1,-0.6%,-1.2%,nt,20µM*,-0.5%
Cn1c(=O)c2nc(-c3ccccc3)oc2c2ccccc21,0.2%,0.4%,0.432*,-3.2%,211.8%
COc1ccc(-c2nnc(SCC(=O)/C(C#N)=C(\C)N)o2)cc1,-0.2%,-1.1%,nt,5.01µM*,-1.9%
COc1cccc(-c2cc(C(=O)Nc3cnn(Cc4ccc(F)cc4)c3)no2)c1,-1.3%,1.6%,>57,4.1%,36.7%
CC(C)c1ccc(CNc2ccc(N3CCOCC3)cc2)cc1,-2.9%,-0.2%,>57,-2.1%,25.1µM*
COc1cccc(NC(=O)c2cccc(OC)c2OC)c1,0.2%,-0.8%,nt,?,-7.3%
Cc1ccc(N[C@H](c2ccccc2)c2ccc3cccnc3c2O)cc1,-2.9%[11.5 µM],-5.6%[11.5 µM],nt,0.2%[11.4 µM],-17.4%[11.4 µM]
COc1cccc(C(=O)Nc2ccc(N(C)C)cc2)c1OC,-1.0%,1.1%,i,15.8µM*,?
CC(C)OC(=O)C(C#N)c1nc2ccccc2nc1N1CCCC1 (centres undefined),nt,nt,>25.6,3.4%[25.5 µM],nt
O=C(Nc1ccc(N2CCN(c3ccc(O)cc3)CC2)cc1)Oc1ccccc1,-5.5%,-6.8%,>57,-1.4%,2µM*
COC(=O)c1ccc(C(/C=C/[C@@H](C)C(=O)NCc2ccccc2)NC(=O)OCc2ccccc2)cc1 (some centres undefined),-0.5%,-2.4%,nt,nt,i
CCN(CC)C(=O)CN(C#N)c1nc(OC)nc(N(C)C)n1,3.3%,1.8%,>57,-0.2%,5.5%
Cc1ccc(OCc2nc(-c3ccccn3)no2)c(Br)c1,0.9%,-0.4%,nt,5.01µM*,15.8%
COCCCN1C(=O)c2[nH]nc(-c3ccccc3O)c2C1c1cccc(Cl)c1 (centres undefined),-3.0%,-1.6%,>57,5.8%,20.4%
COCCCn1c(=N)c(C(=O)NCc2ccc3c(c2)OCO3)cc2c(=O)n3cccc(C)c3nc21,?,-21.3%,>57,0.5%,3.16µM*
